Our source for the AC50 and outcome values is PubChem BioAssay (EPA / NIEHS).

The AC50 is the concentration giving half of the maximal activity seen.

SMILES strings stand for the structures. Values joined by “and” are separate entries in the source; they are usually repeats but may differ in a detail not shown here. Identical values can stand only once. Inconclusive results are not listed. Active and inactive are the calls of the source. The calls were made as follows: active = hit-call score of the fitted dose curve at least 0.9, where 1 is the maximum; inconclusive = response in the unintended direction; inactive = score below 0.9.

Chain of Cytochrome P450 3A4 (Homo sapiens) (P08684 whole entry, looked up): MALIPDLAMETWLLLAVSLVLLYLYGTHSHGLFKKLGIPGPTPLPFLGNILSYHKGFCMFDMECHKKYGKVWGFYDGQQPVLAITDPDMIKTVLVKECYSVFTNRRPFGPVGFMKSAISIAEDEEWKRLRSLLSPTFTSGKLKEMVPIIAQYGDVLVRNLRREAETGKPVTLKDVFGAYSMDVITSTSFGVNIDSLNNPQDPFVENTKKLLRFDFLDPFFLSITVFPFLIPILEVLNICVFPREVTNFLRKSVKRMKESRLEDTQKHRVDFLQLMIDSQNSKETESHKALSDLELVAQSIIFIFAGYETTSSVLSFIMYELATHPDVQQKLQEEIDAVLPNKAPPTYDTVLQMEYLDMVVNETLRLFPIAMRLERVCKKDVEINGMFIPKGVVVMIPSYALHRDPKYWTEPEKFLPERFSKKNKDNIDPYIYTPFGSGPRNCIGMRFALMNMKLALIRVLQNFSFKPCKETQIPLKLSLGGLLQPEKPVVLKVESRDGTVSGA

Read-out in the assay: Cytochrome P450 3A4 (Homo sapiens) (UniProt P08684)
Briefly: CLD_CYP3A4_48hr: CellzDirect (CLD) Gene Expression Assay for xenobiotic metabolism (CYP3A4) at 48 hours (AID 2283698). As for the experimental part:
CLD_48hr is a cell-based, multiplexed-readout assay that uses hepatocyte, a human liver primary cell, with measurements taken at 48 hours after chemical dosing in a 96-well plate.CLD_CYP3A4_48hr is one of 16 assay component(s) measured or calculated from the CLD_48hr assay. It is designed to make measurements of mRNA induction, a form of inducible reporter, as detected with chemiluminescence signals by Quantitative Nuclease Protection Assay (qNPA) technology.Data from the assay component CLD_CYP3A4_48hr was analyzed at the endpoint, CLD_CYP3A4_48hr, in the positive analysis fitting direction relative to DMSO as the negative control and baseline of activity. Using a type of inducible reporter, gain-of-signal activity can be used to understand changes in the reporter gene as they relate to the gene CYP3A4. Furthermore, this assay endpoint can be referred to as a primary readout. To generalize the intended target to other relatable targets, this assay endpoint is annotated to the cyp intended target family, where subfamily is xenobiotic metabolism.
Human hepatocyte cultures were treated daily for two consecutive days with fresh dosing solutions containing appropriate concentrations of the 320 ToxCast chemicals (chemical identities were blinded to CellzDirect and other ToxCast collaborators), vehicle control (0.2% DMSO), and positive control inducers as summarized in Table 1. Due to the large number of treatment groups and chemicals examined, the ToxCast chemicals were divided into two groups (spanning two independent cultures of hepatocytes from separate donor preparations (Hu778: ToxCast plates 1 and 2; Hu776: ToxCast plates 3 and 4). Each preparation of human hepatocyte cultures was treated with respective vehicle control, medium only control, set of six positive controls/reference chemicals for the five hepatic receptor pathways, and a subset of eight of the ToxCast chemicals (indoxacarb, pyrithiobac-sodium, norflurazon, cyhalofop-butyl, methomyl, thiram, acetochlor, and propiconazole). These replicate data, coupled with internal replicates designed within the blinded ToxCast chemical library, provided additional data to evaluate interindividual differences between hepatocyte preparations and their potential impact on chemical profiles.Cell morphology and integrity were evaluated using phase-contrast microscopy as an indicator of hepatocyte cell health (Tyson & Green, 1987). Cultures for each treatment group (i.e., media, vehicle [0.2% DMSO], positive control inducers [multiple concentrations], and the ToxCast chemicals [multiple concentrations]) were observed and cell morphology was assessed relative to vehicle control cultures at each harvest time point (0, 6, 24, or 48 h). […] Images were evaluated at the conclusion of the study to assess changes in cell integrity and account for the effects of chemical exposure on uncharacteristic changes in concentration-dependent gene expression profiles. The results from these determinations of apparent cytotoxicity were annotated (yes/no) alongside the corresponding qNPA data for reference.At the conclusion of each treatment period, hepatocyte cultures (96-well) were washed with 1 volume of HBSS, lysed by addition of 25 ul ArrayPlate lysis buffer (HTG, Tucson, AZ), and 70 ul/well of Denaturation Oil, denatured by incubation at 95C for 10 min, and frozen at approximately -70C until analysis by nuclease protection assay (qNPA) (Roberts et al., 2007). For qNPA analysis, cell lysates were thawed at 50C for approximately 30 min, qNPA probes were added, and samples were incubated at 95C for 10 min to begin the detection process by denaturing the target RNA, dissociating the duplexes and secondary structure hybridization. At the conclusion of the hybridization period, S1 nuclease reagent was added to each sample to digest all nonprotected nucleotides at 50C for 60-90 min. […]
Consider `COc1nc(NC(C)C)nc(NC(C)C)n1`, for which the concentration at half-maximal activity (AC50) was 6.77 µM (active).
Same read-out and setting: as for `COc1nc(C)nc(NC(=O)NS(=O)(=O)c2ccccc2CCC(F)(F)F)n1`, the figure is 20 µM (active) and 4.16 µM (active) and 3.34 µM (active); as for `OC(c1ccc(Cl)cc1)(c1cncnc1)c1ccccc1Cl` (stereo not drawn), 0.443 µM (active).
On to `CC(C)Oc1cc(-n2nc(C(C)(C)C)oc2=O)c(Cl)cc1Cl`, for which the AC50 was 1.9 µM (active).
As to `CCOP(=S)(OCC)SCn1c(=O)oc2cc(Cl)ccc21`, the AC50 is 4.1 µM (active).
Same read-out and setting: as for `CCOc1cc(Oc2ccc(C(F)(F)F)cc2Cl)ccc1[N+](=O)[O-]`, the figure is 5.16 µM (active).
As for `Fc1ccc(Oc2ccnc3cc(Cl)cc(Cl)c23)cc1`, the call was inactive.
For `CC(Oc1ccc(Cl)cc1Cl)C(=O)O` (stereo not drawn), the outcome was inactive.
For the compound `O=C(O)c1nc(Cl)ccc1Cl`, the outcome was inactive.
`Oc1ccccc1-c1ccccc1`: the result was inactive.
Still for that read-out and setting: as for `COC(=O)C(C)Oc1ccc(Oc2ccc(Cl)cc2Cl)cc1` (stereo not drawn), the entry is “inactive”.
The same measure, in the same setting: as for `COP(N)(=O)SC` (stereo not drawn), the entry is “inactive”.
With `CCc1nn(C)c(C(=O)NCc2ccc(C(C)(C)C)cc2)c1Cl`, the concentration at half-maximal activity (AC50) was 20 µM (active).
For the compound `CCNc1nc(Cl)nc(NCC)n1`, the result was inactive.
In the case of `C#CCOS(=O)OC1CCCCC1Oc1ccc(C(C)(C)C)cc1` (stereo not drawn), the AC50 was 3.74 µM (active).
Same read-out and setting: as for `CCOC(=O)C(Cl)Cc1cc(-n2nc(C)n(C(F)F)c2=O)c(F)cc1Cl` (stereo not drawn), the figure is 4.77 µM (active).
For the compound `CON(C)C(=O)Nc1ccc(Cl)c(Cl)c1`, the result was inactive.
`CCCN(CCC)c1c([N+](=O)[O-])cc(S(N)(=O)=O)cc1[N+](=O)[O-]`: the half-maximal activity concentration (AC50) is 10 µM (active).
Still for that read-out and setting: under `CCNc1nc(Cl)nc(NC(C)C)n1` stands 14.2 µM (active).
With `CCCCNC(=O)OCC#CI`, the compound was called inactive.
Still for that read-out and setting: under `CCCCOC(=O)c1ccccc1C(=O)OCCCC` stands “inactive”.
The same measure, in the same setting: as for `COC(=O)c1ccccc1C(=O)OC`, the entry is “inactive”; as for `CNC(=O)ON=CC(C)(C)SC`, “inactive”; as for `CCOC(=O)CC(SP(=S)(OC)OC)C(=O)OCC` (stereo not drawn), “inactive”.
Still for that read-out and setting: as for `CC1COC(Cn2cncn2)(c2ccc(Oc3ccc(Cl)cc3)cc2Cl)O1` (stereo not drawn), the entry is “inactive”; as for `CC(C)(C)c1ccc(CSc2cnn(C(C)(C)C)c(=O)c2Cl)cc1`, “inactive”; as for `Cc1cc(Cl)ccc1OCC(=O)O`, “inactive”.
As for `COc1nc(C)nc(NC(=O)NS(=O)(=O)c2ccccc2Cl)n1`, the result was inactive.
Same read-out and setting: as for `CC(C)C1(C)N=C(c2nc3ccccc3cc2C(=O)O)NC1=O` (stereo not drawn), the entry is “inactive”.
Take `N#CC(CCc1ccc(Cl)cc1)(Cn1cncn1)c1ccccc1` (stereo not drawn): the AC50 is 0.736 µM (active).
The same measure, in the same setting: as for `CCCC1COC(Cn2cncn2)(c2ccc(Cl)cc2Cl)O1` (stereo not drawn), the figure is 2.06 µM (active); as for `COc1cnc(OC)n2nc(NS(=O)(=O)c3c(OCC(F)F)cccc3C(F)(F)F)nc12`, 20 µM (active).
For `COC(=O)C=C(C)OP(=O)(OC)OC`, the result was inactive.
For `CC1=C(C(=O)Nc2ccccc2)SCCO1`, the result was inactive.
As to `Cc1c(F)c(F)c(COC(=O)C2C(/C=C(\Cl)C(F)(F)F)C2(C)C)c(F)c1F` (stereo not drawn), the AC50 was 20 µM (active).
As to `COP(=S)(OC)Oc1nc(Cl)c(Cl)cc1Cl`, the call was inactive.
The same measure, in the same setting: as for `CCCCC(CC)COC(=O)c1ccccc1C(=O)OCC(CC)CCCC` (stereo not drawn), the entry is “inactive”.
Take `N#Cc1nn(-c2c(Cl)cc(C(F)(F)F)cc2Cl)c(N)c1S(=O)C(F)(F)F` (stereo not drawn): the AC50 was 1.1 µM (active).
